This passage reports Potency results from PubChem BioAssay AID1479 (National Center for Advancing Translational Sciences (NCATS), 2009).

The structures appear in SMILES notation. About 820 (0.29%) of roughly 280,000 compounds were called active. Entries that show only a call come without a potency. Not shown: some 1% with an inconclusive outcome. This is one part of a sample in which actives are shown more often than they occur. Calls follow the shape of the dose curve; as a rule, active = well fitted curve in either direction with a large enough effect; inconclusive = small, poorly fitted or top-dose-only effect; inactive = flat fitted curve, though single readings scatter.
Potency is read from the fitted curve at half-maximal effect; tags tell the direction and shape of the fitted curve or compound fluorescence and quenching.

This experiment can be described thus: Total Fluorescence Counterscreen for Inhibitors of the Interaction of Thyroid Hormone Receptor and Steroid Receptor Coregulator 2. The following applies: TRb/SRC2 Texas Red total fluorescence interference; series mostly up to 201 µM. The text has this: NIH Molecular Libraries Probe Production Network [MLPCN]
NIH Chemical Genomics Center [NCGC]
Assay Provider: R. Kip Guy, St. Jude Children's Research Hospital
Thyroid receptor (TR) regulates many homeostatic processes including basal metabolism, cardiovascular function, body weight, and lipid trafficking. TR modulators are potential therapeutics for obesity and hyperlipidemias but current thyroid analogs have undesirable side effects, particularly cardiac stimulation. To identify inhibitors that specifically prevent the interaction of TR with the steroid receptor […] 2 (SRC2), a fluorescence polarization assay was screened. This assay detects interaction of the ligand-binding domain of human TRb with a Texas Red labeled SRC2 peptide, corresponding to a 20 amino acid region of the nuclear receptor interaction domain (Arnold et al., 2006). Total fluorescence (555 nm excitation and 632 nm emission) was measured to identify potential fluorescent and light absorbing compounds. Such compounds may be artifacts that interfere with the fluorescence polarization assay.
Arnold, L. A.; Estebanez-Perpina, E.; Togashi, M.; Shelat, A.; Ocasio, C. A.; McReynolds, A. C.; Nguyen, P.; Baxter, J. D.; Fletterick, R. J.; Webb, P.; Guy, R. K. A high-throughput screening method to identify small molecule inhibitors of thyroid hormone receptor coactivator binding. Sci STKE 2006, p 13.
NCGC Assay Protocol Summary:
For screening, 5 uL/well 0.6 uM TRb and 20 nM SRC2 Texas Red in protein buffer (20mM Tris hydrochloride, 100mM NaCl, 10% glycerol, 1mM EDTA, 0.01% NP-40, 1mM DTT, 1uM T3 and 5% DMSO) was dispensed into black solid 1536-well plates (Grenier) using a solenoid-based dispenser. Following transfer of 23 nL compound or DMSO vehicle by a pin tool, the plates were centrifuged 15 s at 1000 RPM and incubated 5 hr at ambient temperature. The plates were read by an Envision (Perkin Elmer) to detect fluorescence polarization of SRC2 Texas Red (555 nm excitation and 632 nm emission). Data were normalized to unbound (all components except TRb) and bound SRC2 Texas Red controls. Total fluorescence (TF) was calculated as follows: TF = S + 2P where S and P are fluorescence readings in the parallel and perpendicular channels, respectively.
Keywords: NIH Roadmap, MLPCN, MLI, MLSMR, qHTS, NCGC, qHTS, thyroid hormone receptor, steroid receptor coactivator, fluorescence polarization
In general terms: A counterscreen serves to expose hits that act by an unwanted route or on another target.
Consider `CCCCC(=O)N/N=C/c1c(O)n(CC)c(=S)n(CC)c1=O`, for which the Potency was 0.316 µM [quencher] (active).
In the case of `CCC(C)(C)c1ccc(O)c(C(C)(C)CC)c1`, the Potency entry was “inactive”.
Under `CCOP(=O)(OCC)SCS(=O)(=O)C(C)(C)C` stands “inactive”.
For `Clc1ccc([C@@]2(Cn3cncn3)C[C@H](Br)CO2)c(Cl)c1`, the Potency entry is “inactive”.
In the case of `CCCN(CCOc1c(Cl)cc(Cl)cc1Cl)C(=O)n1ccnc1`, the Potency entry is “inactive”.
With `Fc1ccc(Oc2ccnc3cc(Cl)cc(Cl)c23)cc1` the entry was “inactive”.
For the molecule `CCC/C(=N\OCC)C1=C(O)CC(CC(C)SCC)CC1=O` (stereo not given), the Potency entry was “inactive”.
Consider `CC(C)OC(=O)Nc1ccccc1`, for which the Potency result is “inactive”.
For `O=C1NC(=O)N(c2ccccc2)C(=O)/C1=C/c1ccc([N+](=O)[O-])s1`, the Potency was 44.7 µM [fluorescent] (active).
Turning to `CCOP(OCC)OCC`, the Potency entry is “inactive”.
